# Data taken from article PMC12529666, “Dysregulation of AGO2-miRNA dynamics underlies the AGO2-associated Lessel–Kreienkamp syndrome”.
# How the values were obtained:
# Assay in all cases: RNA Bind-n-Seq (nitrocellulose filter binding and sequencing); miR-122 guide loaded in AGO2; 60 min incubation; 30 mM Tris pH 8.0, 100 mM potassium acetate, 2 mM magnesium acetate, 0.5 mM TCEP, 0.005% NP-40, 0.01 mg/ml yeast tRNA; 3 nM AGO2-miR-122, 100 nM RNA library; 60; high values mean tight binding
# Details in all cases: protein: recombinant; tags: His6 (N-terminal, pFastBac HTA)
# [1] = molecular target: AGO2 L192P (Homo sapiens, UniProt Q9UKV8 1-859, L192P;S387D;S824A;S828D;S831D;S834A)
# AGO2 L192P, sequence (Q9UKV8 whole entry L192P/S387D/S824A/S828D/S831D/S834A): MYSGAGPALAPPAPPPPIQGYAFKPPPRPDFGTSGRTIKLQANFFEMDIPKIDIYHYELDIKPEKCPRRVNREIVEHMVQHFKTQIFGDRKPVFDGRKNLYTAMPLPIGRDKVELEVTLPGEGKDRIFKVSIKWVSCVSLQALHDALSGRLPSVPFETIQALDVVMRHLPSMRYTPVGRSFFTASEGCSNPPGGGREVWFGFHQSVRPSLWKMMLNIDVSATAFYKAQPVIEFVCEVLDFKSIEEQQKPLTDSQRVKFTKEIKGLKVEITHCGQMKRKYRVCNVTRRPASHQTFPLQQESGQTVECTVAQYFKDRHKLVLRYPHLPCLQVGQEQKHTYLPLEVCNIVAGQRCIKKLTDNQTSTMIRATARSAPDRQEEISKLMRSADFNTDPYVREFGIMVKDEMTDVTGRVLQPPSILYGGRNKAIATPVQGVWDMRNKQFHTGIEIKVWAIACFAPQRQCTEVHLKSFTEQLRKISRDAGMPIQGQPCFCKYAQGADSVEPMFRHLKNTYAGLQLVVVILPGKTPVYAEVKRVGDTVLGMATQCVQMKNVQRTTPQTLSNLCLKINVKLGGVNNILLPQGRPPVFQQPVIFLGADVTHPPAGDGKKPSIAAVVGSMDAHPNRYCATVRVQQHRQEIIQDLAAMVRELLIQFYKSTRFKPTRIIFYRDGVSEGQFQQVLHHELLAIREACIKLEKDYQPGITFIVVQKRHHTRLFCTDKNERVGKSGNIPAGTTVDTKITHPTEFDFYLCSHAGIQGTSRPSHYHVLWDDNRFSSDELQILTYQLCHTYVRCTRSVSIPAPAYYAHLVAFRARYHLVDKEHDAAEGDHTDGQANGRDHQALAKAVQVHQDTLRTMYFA
# Method in brief: (§1)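 Fold enrichment is each target's read fraction divided by its read fraction in the input library. Sf9 insect cells expressed His-tagged AGO2 from baculovirus; the protein was loaded with a synthetic guide RNA and purified by Ni-NTA and a biotinylated capture oligo. The bound RNA was extracted, reverse-transcribed, barcode-amplified and sequenced on Illumina.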
# [2] = molecular target: AGO2 A367P (Homo sapiens, UniProt Q9UKV8 1-859, A367P;S387D;S824A;S828D;S831D;S834A)
# AGO2 A367P, sequence (Q9UKV8 whole entry A367P/S387D/S824A/S828D/S831D/S834A): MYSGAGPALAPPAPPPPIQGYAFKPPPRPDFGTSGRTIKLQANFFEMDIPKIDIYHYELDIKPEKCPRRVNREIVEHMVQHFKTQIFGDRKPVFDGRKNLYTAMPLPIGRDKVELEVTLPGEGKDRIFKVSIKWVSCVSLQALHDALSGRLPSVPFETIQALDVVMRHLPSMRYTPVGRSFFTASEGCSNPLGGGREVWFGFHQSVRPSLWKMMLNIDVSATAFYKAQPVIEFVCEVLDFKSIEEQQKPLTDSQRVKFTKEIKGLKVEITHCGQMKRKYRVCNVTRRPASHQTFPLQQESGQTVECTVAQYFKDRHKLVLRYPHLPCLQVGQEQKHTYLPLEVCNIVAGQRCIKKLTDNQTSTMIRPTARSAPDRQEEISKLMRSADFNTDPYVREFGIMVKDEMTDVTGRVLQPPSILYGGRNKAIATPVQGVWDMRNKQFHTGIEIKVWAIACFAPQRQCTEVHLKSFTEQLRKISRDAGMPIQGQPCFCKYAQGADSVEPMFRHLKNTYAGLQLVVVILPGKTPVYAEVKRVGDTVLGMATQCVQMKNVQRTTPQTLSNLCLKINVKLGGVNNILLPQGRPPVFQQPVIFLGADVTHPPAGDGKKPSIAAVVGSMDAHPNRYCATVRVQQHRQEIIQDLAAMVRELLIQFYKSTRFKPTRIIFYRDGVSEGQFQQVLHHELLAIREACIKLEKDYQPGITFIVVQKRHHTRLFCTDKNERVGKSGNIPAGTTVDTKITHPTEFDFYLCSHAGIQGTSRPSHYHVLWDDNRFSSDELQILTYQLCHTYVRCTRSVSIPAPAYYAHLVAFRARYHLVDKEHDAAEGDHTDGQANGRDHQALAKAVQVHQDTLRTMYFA
# Method in brief: as §1
# [3] = molecular target: AGO2 T357M (Homo sapiens, UniProt Q9UKV8 1-859, T357M;S387D;S824A;S828D;S831D;S834A)
# AGO2 T357M, sequence (Q9UKV8 whole entry T357M/S387D/S824A/S828D/S831D/S834A): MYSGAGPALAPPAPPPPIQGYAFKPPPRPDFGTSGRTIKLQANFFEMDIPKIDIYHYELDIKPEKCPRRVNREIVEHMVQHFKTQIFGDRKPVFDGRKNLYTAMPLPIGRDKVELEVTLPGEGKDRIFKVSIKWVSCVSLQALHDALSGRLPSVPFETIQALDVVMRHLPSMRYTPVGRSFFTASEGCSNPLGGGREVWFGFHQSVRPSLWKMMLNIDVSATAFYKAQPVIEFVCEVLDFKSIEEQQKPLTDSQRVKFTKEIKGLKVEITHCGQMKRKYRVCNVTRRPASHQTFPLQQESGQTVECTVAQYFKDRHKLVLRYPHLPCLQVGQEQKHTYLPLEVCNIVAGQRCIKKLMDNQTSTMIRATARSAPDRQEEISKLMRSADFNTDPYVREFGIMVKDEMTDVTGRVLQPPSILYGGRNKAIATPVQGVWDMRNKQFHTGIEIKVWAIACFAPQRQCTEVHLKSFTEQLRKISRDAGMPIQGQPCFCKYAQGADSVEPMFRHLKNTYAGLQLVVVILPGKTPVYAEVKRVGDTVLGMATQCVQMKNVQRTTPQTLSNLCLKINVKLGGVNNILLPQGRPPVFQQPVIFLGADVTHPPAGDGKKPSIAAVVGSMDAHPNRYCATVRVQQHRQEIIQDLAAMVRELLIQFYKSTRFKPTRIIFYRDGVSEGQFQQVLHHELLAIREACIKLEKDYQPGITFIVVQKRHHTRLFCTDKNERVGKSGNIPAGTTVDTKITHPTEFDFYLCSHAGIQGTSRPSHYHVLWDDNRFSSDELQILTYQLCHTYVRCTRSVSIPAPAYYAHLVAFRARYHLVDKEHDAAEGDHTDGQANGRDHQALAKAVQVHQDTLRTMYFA
# Method in brief: as §1
# [4] = molecular target: AGO2 F182del (Homo sapiens, UniProt Q9UKV8 1-859, S387D;S824A;S828D;S831D;S834A;del182-182)
# AGO2 F182del, sequence (Q9UKV8 other isoform, or with tags, fused parts or gaps S387D;S824A;S828D;S831D;S834A;del182-182): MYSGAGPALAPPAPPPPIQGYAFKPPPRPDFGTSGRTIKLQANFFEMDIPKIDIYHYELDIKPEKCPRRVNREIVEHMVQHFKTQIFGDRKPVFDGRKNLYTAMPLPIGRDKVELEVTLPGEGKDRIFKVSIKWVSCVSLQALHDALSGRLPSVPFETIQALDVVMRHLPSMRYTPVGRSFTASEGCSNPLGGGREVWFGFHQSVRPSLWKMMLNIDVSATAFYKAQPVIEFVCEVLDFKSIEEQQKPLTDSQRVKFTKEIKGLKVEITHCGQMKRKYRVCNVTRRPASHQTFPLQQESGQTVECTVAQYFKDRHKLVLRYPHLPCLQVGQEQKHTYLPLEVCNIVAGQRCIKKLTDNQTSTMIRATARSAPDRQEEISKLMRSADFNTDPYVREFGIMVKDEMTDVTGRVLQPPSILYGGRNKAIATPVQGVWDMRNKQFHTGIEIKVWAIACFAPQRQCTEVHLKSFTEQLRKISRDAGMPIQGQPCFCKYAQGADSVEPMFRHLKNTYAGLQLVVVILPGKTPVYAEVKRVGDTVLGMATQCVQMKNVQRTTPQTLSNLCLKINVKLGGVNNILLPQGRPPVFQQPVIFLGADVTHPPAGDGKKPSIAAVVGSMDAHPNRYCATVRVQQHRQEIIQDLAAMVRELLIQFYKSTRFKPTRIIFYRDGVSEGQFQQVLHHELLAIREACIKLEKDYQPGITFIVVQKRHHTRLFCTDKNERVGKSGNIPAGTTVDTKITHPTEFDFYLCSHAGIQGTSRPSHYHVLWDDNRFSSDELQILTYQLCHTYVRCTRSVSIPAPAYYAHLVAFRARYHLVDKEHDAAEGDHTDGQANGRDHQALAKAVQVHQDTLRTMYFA
# Method in brief: as §1
Binder,binding signal [1],binding signal [2],binding signal [3],binding signal [4]
"ACACTTTG (ssRNA, constant regions annealed to DNA blockers; guide miR-122 5' phosphate) RNA 1: GAGUUCUACAGUCCGACGAUCCCAACACACUUUGCACCUGGAAUUCUCGGGUGCCAA RNA 2: UGGAGUGUGACAAUGGUGUUUG DNA 1: GATCGTCGGACTGTAGAACTC DNA 2: TTGGCACCCGAGAATTCCA",0.388 fold enrichment over input,0.177 fold enrichment over input,0.494 fold enrichment over input,–
"GTACCCCA (ssRNA, constant regions annealed to DNA blockers; guide miR-122 5' phosphate) RNA 1: GAGUUCUACAGUCCGACGAUCCCAACGUACCCCACACCUGGAAUUCUCGGGUGCCAA RNA 2: UGGAGUGUGACAAUGGUGUUUG DNA 1: GATCGTCGGACTGTAGAACTC DNA 2: TTGGCACCCGAGAATTCCA",0.497 fold enrichment over input,0.247 fold enrichment over input,0.616 fold enrichment over input,0.455 fold enrichment over input
"GTGTTTTA (ssRNA, constant regions annealed to DNA blockers; guide miR-122 5' phosphate) RNA 1: GAGUUCUACAGUCCGACGAUCCCAACGUGUUUUACACCUGGAAUUCUCGGGUGCCAA RNA 2: UGGAGUGUGACAAUGGUGUUUG DNA 1: GATCGTCGGACTGTAGAACTC DNA 2: TTGGCACCCGAGAATTCCA",0.467 fold enrichment over input,0.167 fold enrichment over input,0.565 fold enrichment over input,–
"GCACTTTA (ssRNA, constant regions annealed to DNA blockers; guide miR-122 5' phosphate) RNA 1: GAGUUCUACAGUCCGACGAUCCCAACGCACUUUACACCUGGAAUUCUCGGGUGCCAA RNA 2: UGGAGUGUGACAAUGGUGUUUG DNA 1: GATCGTCGGACTGTAGAACTC DNA 2: TTGGCACCCGAGAATTCCA",0.493 fold enrichment over input,0.209 fold enrichment over input,0.763 fold enrichment over input,0.122 fold enrichment over input
"GTGCCCTA (ssRNA, constant regions annealed to DNA blockers; guide miR-122 5' phosphate) RNA 1: GAGUUCUACAGUCCGACGAUCCCAACGUGCCCUACACCUGGAAUUCUCGGGUGCCAA RNA 2: UGGAGUGUGACAAUGGUGUUUG DNA 1: GATCGTCGGACTGTAGAACTC DNA 2: TTGGCACCCGAGAATTCCA",0.458 fold enrichment over input,0.188 fold enrichment over input,0.663 fold enrichment over input,–
"ACGCCTTG (ssRNA, constant regions annealed to DNA blockers; guide miR-122 5' phosphate) RNA 1: GAGUUCUACAGUCCGACGAUCCCAACACGCCUUGCACCUGGAAUUCUCGGGUGCCAA RNA 2: UGGAGUGUGACAAUGGUGUUUG DNA 1: GATCGTCGGACTGTAGAACTC DNA 2: TTGGCACCCGAGAATTCCA",0.367 fold enrichment over input,0.164 fold enrichment over input,0.54 fold enrichment over input,–
"GTACCCTA (ssRNA, constant regions annealed to DNA blockers; guide miR-122 5' phosphate) RNA 1: GAGUUCUACAGUCCGACGAUCCCAACGUACCCUACACCUGGAAUUCUCGGGUGCCAA RNA 2: UGGAGUGUGACAAUGGUGUUUG DNA 1: GATCGTCGGACTGTAGAACTC DNA 2: TTGGCACCCGAGAATTCCA",0.468 fold enrichment over input,0.168 fold enrichment over input,0.602 fold enrichment over input,–
"GCGTTCCG (ssRNA, constant regions annealed to DNA blockers; guide miR-122 5' phosphate) RNA 1: GAGUUCUACAGUCCGACGAUCCCAACGCGUUCCGCACCUGGAAUUCUCGGGUGCCAA RNA 2: UGGAGUGUGACAAUGGUGUUUG DNA 1: GATCGTCGGACTGTAGAACTC DNA 2: TTGGCACCCGAGAATTCCA",0.404 fold enrichment over input,0.149 fold enrichment over input,0.583 fold enrichment over input,–
"ACATTCTG (ssRNA, constant regions annealed to DNA blockers; guide miR-122 5' phosphate) RNA 1: GAGUUCUACAGUCCGACGAUCCCAACACAUUCUGCACCUGGAAUUCUCGGGUGCCAA RNA 2: UGGAGUGUGACAAUGGUGUUUG DNA 1: GATCGTCGGACTGTAGAACTC DNA 2: TTGGCACCCGAGAATTCCA",0.392 fold enrichment over input,0.13 fold enrichment over input,0.531 fold enrichment over input,–
"GTGCTCTA (ssRNA, constant regions annealed to DNA blockers; guide miR-122 5' phosphate) RNA 1: GAGUUCUACAGUCCGACGAUCCCAACGUGCUCUACACCUGGAAUUCUCGGGUGCCAA RNA 2: UGGAGUGUGACAAUGGUGUUUG DNA 1: GATCGTCGGACTGTAGAACTC DNA 2: TTGGCACCCGAGAATTCCA",0.463 fold enrichment over input,0.178 fold enrichment over input,0.601 fold enrichment over input,–
"GCGTCTTA (ssRNA, constant regions annealed to DNA blockers; guide miR-122 5' phosphate) RNA 1: GAGUUCUACAGUCCGACGAUCCCAACGCGUCUUACACCUGGAAUUCUCGGGUGCCAA RNA 2: UGGAGUGUGACAAUGGUGUUUG DNA 1: GATCGTCGGACTGTAGAACTC DNA 2: TTGGCACCCGAGAATTCCA",0.473 fold enrichment over input,0.2 fold enrichment over input,0.656 fold enrichment over input,–
"GTGTTTCA (ssRNA, constant regions annealed to DNA blockers; guide miR-122 5' phosphate) RNA 1: GAGUUCUACAGUCCGACGAUCCCAACGUGUUUCACACCUGGAAUUCUCGGGUGCCAA RNA 2: UGGAGUGUGACAAUGGUGUUUG DNA 1: GATCGTCGGACTGTAGAACTC DNA 2: TTGGCACCCGAGAATTCCA",0.477 fold enrichment over input,0.178 fold enrichment over input,0.587 fold enrichment over input,–
"GTACTTTA (ssRNA, constant regions annealed to DNA blockers; guide miR-122 5' phosphate) RNA 1: GAGUUCUACAGUCCGACGAUCCCAACGUACUUUACACCUGGAAUUCUCGGGUGCCAA RNA 2: UGGAGUGUGACAAUGGUGUUUG DNA 1: GATCGTCGGACTGTAGAACTC DNA 2: TTGGCACCCGAGAATTCCA",0.446 fold enrichment over input,0.161 fold enrichment over input,0.636 fold enrichment over input,–
"ACGTCCTG (ssRNA, constant regions annealed to DNA blockers; guide miR-122 5' phosphate) RNA 1: GAGUUCUACAGUCCGACGAUCCCAACACGUCCUGCACCUGGAAUUCUCGGGUGCCAA RNA 2: UGGAGUGUGACAAUGGUGUUUG DNA 1: GATCGTCGGACTGTAGAACTC DNA 2: TTGGCACCCGAGAATTCCA",0.312 fold enrichment over input,0.143 fold enrichment over input,0.434 fold enrichment over input,–
"ATACCCCA (ssRNA, constant regions annealed to DNA blockers; guide miR-122 5' phosphate) RNA 1: GAGUUCUACAGUCCGACGAUCCCAACAUACCCCACACCUGGAAUUCUCGGGUGCCAA RNA 2: UGGAGUGUGACAAUGGUGUUUG DNA 1: GATCGTCGGACTGTAGAACTC DNA 2: TTGGCACCCGAGAATTCCA",0.5 fold enrichment over input,0.177 fold enrichment over input,0.552 fold enrichment over input,0.199 fold enrichment over input
"ATACCCTA (ssRNA, constant regions annealed to DNA blockers; guide miR-122 5' phosphate) RNA 1: GAGUUCUACAGUCCGACGAUCCCAACAUACCCUACACCUGGAAUUCUCGGGUGCCAA RNA 2: UGGAGUGUGACAAUGGUGUUUG DNA 1: GATCGTCGGACTGTAGAACTC DNA 2: TTGGCACCCGAGAATTCCA",0.447 fold enrichment over input,0.148 fold enrichment over input,0.496 fold enrichment over input,–
"GTGTCCTA (ssRNA, constant regions annealed to DNA blockers; guide miR-122 5' phosphate) RNA 1: GAGUUCUACAGUCCGACGAUCCCAACGUGUCCUACACCUGGAAUUCUCGGGUGCCAA RNA 2: UGGAGUGUGACAAUGGUGUUUG DNA 1: GATCGTCGGACTGTAGAACTC DNA 2: TTGGCACCCGAGAATTCCA",0.451 fold enrichment over input,0.158 fold enrichment over input,0.528 fold enrichment over input,–
"GTATCCTA (ssRNA, constant regions annealed to DNA blockers; guide miR-122 5' phosphate) RNA 1: GAGUUCUACAGUCCGACGAUCCCAACGUAUCCUACACCUGGAAUUCUCGGGUGCCAA RNA 2: UGGAGUGUGACAAUGGUGUUUG DNA 1: GATCGTCGGACTGTAGAACTC DNA 2: TTGGCACCCGAGAATTCCA",0.448 fold enrichment over input,0.17 fold enrichment over input,0.563 fold enrichment over input,0.121 fold enrichment over input
"GCATCTTA (ssRNA, constant regions annealed to DNA blockers; guide miR-122 5' phosphate) RNA 1: GAGUUCUACAGUCCGACGAUCCCAACGCAUCUUACACCUGGAAUUCUCGGGUGCCAA RNA 2: UGGAGUGUGACAAUGGUGUUUG DNA 1: GATCGTCGGACTGTAGAACTC DNA 2: TTGGCACCCGAGAATTCCA",0.487 fold enrichment over input,0.189 fold enrichment over input,0.676 fold enrichment over input,–
"ATGTTTTG (ssRNA, constant regions annealed to DNA blockers; guide miR-122 5' phosphate) RNA 1: GAGUUCUACAGUCCGACGAUCCCAACAUGUUUUGCACCUGGAAUUCUCGGGUGCCAA RNA 2: UGGAGUGUGACAAUGGUGUUUG DNA 1: GATCGTCGGACTGTAGAACTC DNA 2: TTGGCACCCGAGAATTCCA",0.387 fold enrichment over input,0.134 fold enrichment over input,0.541 fold enrichment over input,–
"GCACCCTG (ssRNA, constant regions annealed to DNA blockers; guide miR-122 5' phosphate) RNA 1: GAGUUCUACAGUCCGACGAUCCCAACGCACCCUGCACCUGGAAUUCUCGGGUGCCAA RNA 2: UGGAGUGUGACAAUGGUGUUUG DNA 1: GATCGTCGGACTGTAGAACTC DNA 2: TTGGCACCCGAGAATTCCA",0.416 fold enrichment over input,0.171 fold enrichment over input,0.566 fold enrichment over input,0.176 fold enrichment over input
"ATGCCCCG (ssRNA, constant regions annealed to DNA blockers; guide miR-122 5' phosphate) RNA 1: GAGUUCUACAGUCCGACGAUCCCAACAUGCCCCGCACCUGGAAUUCUCGGGUGCCAA RNA 2: UGGAGUGUGACAAUGGUGUUUG DNA 1: GATCGTCGGACTGTAGAACTC DNA 2: TTGGCACCCGAGAATTCCA",0.377 fold enrichment over input,0.134 fold enrichment over input,0.489 fold enrichment over input,–
